In ChEMBL document CHEMBL4513149, “CO-ADD screening of MMV (CH) - MMV compounds” (2021) one finds Inhibition data, which are given here for ten compounds.

Entries with a potency or affinity are not part of this list.

The subject of one assay is Klebsiella pneumoniae. To be noted: Concentration 20 uM; ASSAY_TEST Inhibition of Bacterial Growth; detection method Absorption (OD600); MEDIA CAMHB; plate type 384well; NBS; CORNING #3640; time 18 hr.
In a further assay the test system is Candida albicans. The conditions noted are these: 20 µM.
The test system of a further assay is Cryptococcus neoformans. To be noted: Concentration 20 uM; ASSAY_TEST Inhibition of Fungal Growth; detection method Resazurin; Absorption (OD600-OD570); plate type 384well; NBS; CORNING #3640. For orientation: Alamar Blue is a resazurin reagent that responds to reducing activity.

Usually Inhibition stands for the relative decrease from the control value, in per cent.

As for `Nc1c2c(nc3sc4c(c13)CCCC4)CCCC2`, the Inhibition in the assay on Klebsiella pneumoniae was 3.88%; in the assay on Candida albicans, 0.42%; in the assay on Cryptococcus neoformans, -9.94%.
As for `CNCCC(Oc1ccc(C(F)(F)F)cc1)c1ccccc1` (stereo not given) [FLUOXETINE], the Inhibition with Klebsiella pneumoniae was 7.93%; in the assay on Candida albicans it was 1.88%; in the assay on Cryptococcus neoformans it was 2.51%.
On to `CC1(C)OB(O)c2ccc(C3=NOC(c4cc(Cl)c(F)c(Cl)c4)(C(F)(F)F)C3)cc21` (stereo not given), for which the Inhibition in the assay with Klebsiella pneumoniae is 23.09%; in the assay on Candida albicans, 3.03%; with Cryptococcus neoformans, -7.16%.
Taken in the same sequence, the figures for `CO[C@@H]1CN(c2ccc(C#CC3(O)CN4CCC3CC4)c(Cc3ccccc3)n2)C[C@H]1O` (stereo not given in full) were 0.81%, 1.57% and 0.17%.
The matching figures for `Cc1cccc(C(=O)Nc2ccnc(N(C)C3CCN(CC(C)C)CC3)c2)c1`: 8.58%, 4.57% and -6.76%.
Turning to `CC(=O)Oc1ccccc1C(=O)Nc1ncc([N+](=O)[O-])s1` [NITAZOXANIDE], the figures for the Inhibition in the assay with Klebsiella pneumoniae, with Candida albicans and with Cryptococcus neoformans were 13.55%, 26.7% and 17.15%, respectively.
In the case of `CO[C@@H](C(=O)N1Cc2[nH]nc(NC(=O)c3ccc(N4CCN(C)CC4)cc3)c2C1)c1ccccc1` [DANUSERTIB], the Inhibition with Klebsiella pneumoniae is 10.18%; with Candida albicans it was 3.17%; in the assay with Cryptococcus neoformans it was -4%.
As for `Cc1nn(Cc2ccccc2)c(Cl)c1C(=O)NC1CCCCCC1`, the Inhibition in the assay on Klebsiella pneumoniae was 0.72%; with Candida albicans, 5.99%; with Cryptococcus neoformans, -4.17%.
Consider `Cc1nn(C)c(C)c1NS(=O)(=O)c1c(Cl)cc(-c2ccnc(N3CCNCC3)c2)cc1Cl`, for which the results for the Inhibition with Klebsiella pneumoniae, in the assay with Candida albicans and with Cryptococcus neoformans were 16.22%, 6.45% and -5.82%, respectively.
Regarding `Cc1cc(C2=NOC(c3cc(Cl)c(F)c(Cl)c3)(C(F)(F)F)C2)ccc1C(=O)NCc1ccc2c(c1)C(C)(C)OB2O` (stereo not given), the Inhibition in the assay with Klebsiella pneumoniae is 14.68%; in the assay with Candida albicans it was 4.25%; in the assay with Cryptococcus neoformans it was -8.68%.
